Source: PubChem (National Center for Advancing Translational Sciences (NCATS))
ATXN2 expr inh: ATXN2 expression inhibition | Potency, µM (top dose mostly 57 µM), without a hit: at the top dose activity change, negative = inhibition, usual class: inhibitors | HEK-293 ATXN2-luciferase reporter, luminescence, 24 h | 360,000 compounds, 0.72% hits; also: potency is read from the fitted curve at half-maximal effect; % is scaled to controls: 0 for no effect and ±100 for the full control effect; nearly all actives have a fitted effect of over 55% in size
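ATXN2-luciferase reporter cells (luciferase flanked by upstream and downstream ATXN2 gene portions) were treated 24 h at 37 °C with compounds at up to 57 uM. SteadyGlo luminescence gave expression; GF-AFC fluorescence gave viability.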
HepG2 tox: counter-screen for TGF-b inhibitors: cytotoxicity in HepG2 cells | 410,000 compounds, 0.76% hits | HepG2 CAGA-GFP viability, ATP luminescence, 18 h | Potency, µM (titrated, usually from 46.1 µM), for the others: top-dose activity change, negative = cytotoxicity, usual class: cytotoxic; also: potency is read from the fitted curve at half-maximal effect
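HepG2 CAGA-GFP cells (1000/well, DMEM with 1% FBS) received compound, then TGF-beta at 500 pg/mL final, and were incubated 18 hours at 37 degrees C. Viability was read by CellTiter-Glo luminescence. Media-only wells were set as complete cell-killing and DMSO as no toxicity.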
DRD3 antagonist: blocks the human D3 dopamine receptor. AID 652054. 360,000 compounds, 2.5% hits. D3R cells, DiscoveRx beta-arrestin luminescence, antagonist mode; active compounds read low. max response, negative = inhibition, %; in the data active = max response below about -50%; inconclusive = no clear call, values can overlap the other calls; also: % is scaled to controls: 0 for no effect and ±100 for the full control effect
Target sequence (P35462 whole entry, looked up): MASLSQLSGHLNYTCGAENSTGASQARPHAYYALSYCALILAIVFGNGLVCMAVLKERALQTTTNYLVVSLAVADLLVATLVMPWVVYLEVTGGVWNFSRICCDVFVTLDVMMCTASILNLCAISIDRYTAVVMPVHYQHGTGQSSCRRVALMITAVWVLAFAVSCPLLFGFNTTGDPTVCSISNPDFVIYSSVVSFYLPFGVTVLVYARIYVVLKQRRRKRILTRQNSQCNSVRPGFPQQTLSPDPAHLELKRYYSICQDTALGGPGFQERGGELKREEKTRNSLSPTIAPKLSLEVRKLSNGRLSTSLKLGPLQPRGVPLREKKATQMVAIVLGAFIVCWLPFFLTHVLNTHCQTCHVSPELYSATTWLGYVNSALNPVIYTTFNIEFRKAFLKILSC
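Cells expressing the human receptor were seeded at 1500 cells/well, incubated overnight at 37 degrees C in 5% CO2, then exposed to library compounds with dopamine controls for 90 minutes at 37 degrees C before luminescent detection.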
DRD3 agonist: D3 dopamine receptor (human) agonism; D3R DiscoveRx beta-arrestin cells, luminescence, 90 min; max activation, %; 410,000 compounds, 0.58% hits; AID 652048; in the data active = max activation above about 30%; also: 0% is about no effect
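Agonist mode: compounds and dopamine controls were applied to plated cells for 90 min at 37 degrees C after an overnight attachment at 1500 cells/well. Luminescent read-out followed 30 - 60 minutes at room temperature with DiscoveRx detection reagent.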
S2 tox: viability counter-screen for ATXN expression inhibitors; S2 cells (HEK-293 line with an ATXN2-luciferase reporter) viability, CellTiter-Fluor protease fluorescence, 24 h; Potency, µM (highest dose often 56.7 µM), hits mostly cytotoxic; 400,000 compounds, 0.49% hits; AID 651635; also: potency is read from the fitted curve at half-maximal effect; nearly all actives have a fitted effect of over 40% in size
TGFb inhibitor: TGF-b pathway inhibition | Potency, µM (series often up to 46.1 µM), without a hit: top-dose activity, negative = inhibition, hits mostly inhibitors | HepG2 CAGA-GFP TGF-b/SMAD3 reporter, GFP fluorescence, 18 h; TGF-beta stimulated, 500 pg/mL final | AID 588855 | 410,000 compounds, 1.2% hits; also: potency is read from the fitted curve at half-maximal effect; % is scaled to controls: 0 for no effect and ±100 for the full control effect; nearly all actives have a fitted effect of over 65% in size
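HEPG2 CAGA-GFP cells (1000/well, DMEM with 1% FBS) were pre-incubated 2 h at 37 degrees C, given compound by pin tool, then stimulated with TGF-beta at 500 pg/mL final for 18 h before per-cell GFP fluorescence imaging.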
The depositor's hits bear a star; i = inactive; u = inconclusive; x = no result given; ! = not active in a repeat; [ ] = dose if it differs, or a comment. Compounds with a hit are over-represented: about 4.7% of the library has one in this group of screens. Unless noted, calls follow the shape of the dose curve; as a rule, active = well fitted curve in the direction sought with a large enough effect; inconclusive = small, poorly fitted or top-dose-only effect, or another doubt; inactive = no such curve, though single readings can be large; an effect the other way counts as inactive or inconclusive.

SMILES	ATXN2 expr inh	HepG2 tox	DRD3 antagonist	DRD3 agonist	S2 tox	TGFb inhibitor
c1nc(SSc2ncc3n[nH]nc3n2)nc2n[nH]nc12	x	2.0%	x	x	x	-3.0%
CC(C)c1cccc(-c2csc(C(C)(O)c3ccccc3)n2)c1 (stereo unspecified)	-21.3%	-71.0%	-56.8*	-15.0	u	u
O=C(O)CCCCC(CCSCc1ccccc1)SCc1ccccc1 (stereo unspecified)	15.5%	x	x	x	x	x
Cc1cccc(COC[C@H](Cc2ccccc2)N2CCN(C(=O)c3cccc(C)c3)CCC2=O)c1	-26.5%	x	0.0	0.2	25.1µM*	x
CCN(C(=O)CSc1nc2ccccc2n1CC(=O)N(C)C1CCCCC1)c1ccccc1	-11.1%	-5.0%	x	-17.1	i	-10.7%
COc1ccccc1CCNC(=O)Cc1ccc(NC(=O)N2CCSc3ncccc32)cc1	x	-20.5%	x	0.7	x	0.0%
O=C(NCCCc1nc2ccccc2n1Cc1ccc(Cl)cc1)C1CCCCC1	u	-29.6%	x	-15.6	u	10µM*
C/C=C(\C)CN1CCN(c2cccc(C)c2C)CC1	-7.6%	-25.9%	-88.4*	-27.5	i	2.1%
Cc1cc(C)n(-c2nc3ccccc3nc2Nc2ccc3[nH]c(=O)[nH]c3c2)n1	-19.7%	-75.5%	24.5	41.8*	i	47.6%
CCOC(=O)c1c(CN2CCN(C)CC2)n(-c2ccccc2)c2cc(Br)c(O)cc12	u	-25.1%	-64.0*	-18.3	i	-3.8%
OCCCNc1ncnc2oc(-c3ccccc3)c(-c3ccccc3)c12	u	-74.5%	24.6	28.1	i	u
COc1ccc(CN2CCC(C)(Oc3ccc(C(C)=O)cc3)C2)c2ccccc12 (stereo unspecified)	-4.7%	-40.1%	-21.3	-1.5	i	0.2%
CCOc1ccc(NC(=O)c2ccc(NC(=S)NC3CCCCC3)cc2)cc1	-37.2%	17.8µM*	-68.3*	-11.5	u	u
COc1cc(C=C2CN(C)C(=O)C2=O)ccc1O	x	-29.5%	-12.8	-3.5	28.2µM*	-2.8%
Cc1ccc(C2Nc3ccccc3-n3c(-c4ccccc4)c4c(=O)n(C)c(=O)n(C)c4c32)o1 (stereo unspecified)	u	-52.1%	x	6.0	i	u
Cc1ccccc1N=C(NOCc1ccc(Cl)cc1Cl)c1nonc1N	u	-0.6%	-84.7*	-27.6	u	12.8%
O=C(C1=C[C@H](c2ccc(C(F)(F)F)cc2)C[C@H](OCc2ccc(CO)cc2)O1)N1CCCCCCC1	0.0%	-98.5%	-72.3*	0.0	u	u
Cc1cc(OCC(=O)Nc2nc3c(s2)CCCC3)cc(C)c1Cl	x	-14.7%	x	11.8	x	0.0%
O=C1OCCN1CCN(CN1C(=O)CCC1=O)CN1C(=O)CCC1=O	-0.5%	1.9%	-56.8*	-2.9	i	14.7%
Clc1ccc(CN2CCCCCC2)cc1	-8.7%	-2.1%	0.0	-11.0	i	-10.7%
Cc1nc(C(F)(F)F)ccc1C(=O)N1CCC1(C)C(=O)NCc1cccs1 (stereo unspecified)	6.4%	11.7%	-90.7*	-2.6	i	1.6%
CCN1CCN(CC(=O)N2N=C(c3cccs3)CC2c2ccc(OC)c(OC)c2)C(=O)C1=O (stereo unspecified)	-12.4%	0.5%	2.3	0.4	i	-15.0%
Nc1nc(N)c(N=Nc2ccc(Cl)cc2)c(=O)[nH]1	39.4%	-14.4%	0.0	-13.8	i	-20.1%
COc1cc2c(NC3CCN(C(C)C)CC3)nc(N3CCCN(C)CC3)nc2cc1OCCOCCN(C)C	x	-31.7%	x	x	x	14.1µM*
Cc1ccc(-n2nc(CO)c(C(=O)NCc3cccnc3)n2)cc1C	x	-17.1%	x	-32.0	x	u
SMILES	ATXN2 expr inh	HepG2 tox	DRD3 antagonist	DRD3 agonist	S2 tox	TGFb inhibitor
Clc1ccc(C2=Nn3c(nnc3-c3cc(-c4ccccc4)n[nH]3)SC2)cc1	u	15.8µM*	u	1.1	x	u
O=C(NNC(=O)c1cccc(O)c1)Nc1ccc([N+](=O)[O-])cc1	-5.1%	-13.0%	-57.3*	-5.7	i	6.6%
CNC(=O)c1[nH]cnc1C(=O)N[C@@H](C)C(=O)OCc1ccccc1	4.4%	-41.0%	35.2	34.6*	i	u
COc1c(CC=C(C)C)cc(C2CC(=O)c3c(O)cc(O)cc3O2)c(CC=C(C)C)c1O (stereo unspecified)	u	-110.8%	9.9	-10.0	u	u
Cc1ccc(C)c(NC(=S)NC(NC(=O)Cc2cccc3ccccc23)C(Cl)(Cl)Cl)c1 (stereo unspecified)	17.8µM*	2.82µM*	-50.3*	6.1	15.8µM*	3.55µM*
CC(=O)NC(c1ccccc1)c1cc([N+](=O)[O-])c2cccnc2c1O (stereo unspecified)	u	3.3%	u	-4.1	u	u
COc1cc(=O)n2c(c1C(=O)N(C)Cc1nonc1C)CCN(C(=O)c1ccc(C)c(C)c1)CC2	x	x	x	x	i	x
CCCCOCCCNC(=O)C[C@@H]1C[C@@]2(C(=O)OC)CC(C)(C)CC=C2N(Cc2ccco2)C1=O	x	x	u	-12.9	x	x
COc1ccc(Cl)cc1NC(=O)C1CCN(S(C)(=O)=O)CC1	-3.4%	7.8%	8.3	7.4	i	5.4%
S=c1[nH]nc(-c2ccccn2)n1/N=C/c1ccccc1	1.2%	-0.9%	-52.0*	-3.4	i	-0.9%
O=C(O)CCC(C(=O)O)n1c(O)c(C2=c3ccccc3=NC2=O)sc1=S (stereo unspecified)	-1.8%	-1.5%	-102.8*	-9.4	u	1.2%
COc1cccc(NC(=O)Cn2c(=O)ccc3cc(S(=O)(=O)N4CCC(C)CC4)ccc32)c1	-18.6%	-19.5%	x	-5.7	i	-2.5%
COc1ccc(OCc2nnc(SCC(=O)NNC(=O)c3ccc(C)cc3)n2C)cc1	-1.1%	1.2%	-118.3*	-25.0	i	19.3%
O=c1c2ccccc2nc(SCCN2CCCCC2)n1CCc1ccccc1	-25.1%[11.3 µM]	-3.6%	-56.1*	-10.1	u	14.1%
CCCCCCCCn1c(=O)c(C(=O)OC)c(N)c2ccccc21	-32.7%	-66.4%	31.0	38.5*	u	15.8µM*
Cc1ccc2nc(SCC(=O)c3c(C)[nH]c4ccccc34)[nH]c2c1	-7.1%	-8.4%	16.0	4.0	i	-9.3%
CN(C)c1ccc(/C=C/c2ccnc3c(Cl)ccc(Cl)c23)cc1	x	-7.0%	x	x	x	50.9%
COc1ccc2c(c1)c(CC(=O)OC/C=C(\C)CC/C=C(\C)CCC=C(C)C)c(C)n2C(=O)c1ccc(Cl)cc1	u	x	x	x	i	x
CCNC(=S)NCCN1CCCCC1	9.1%	9.8%	-7.8	-2.7	i	-15.1%
